This passage reports Potency results from PubChem BioAssay (Tox21).

A short description of assay [1]: Nuclear factor erythroid 2-related factor 2/antioxidant responsive element (Nrf2/ARE) small molecule agonists: qHTS cell viability counter screen in human keratinocytes (AID 1919968; active means well fitted curve in the direction sought with a large enough effect in the repeat runs; an effect the other way counts as inactive or inconclusive; further: nearly all actives have a fitted effect of over 55% in size). Summed up: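 Parallel cytotoxicity read: KeratinoSens HaCaT cells, compound treatment 23 h, viability by CellTiter-Fluor fluorescence 1 h post-reagent.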
A short description of assay [2]: Nuclear factor erythroid 2-related factor 2/antioxidant responsive element (Nrf2/ARE) small molecule agonists: luciferase reporter gene qHTS assay in human keratinocytes (AID 1919969). Further: nearly all actives have a fitted effect of over 35% in size. A general note: In a reporter assay the amount or activity of a reporter protein is the signal.
The target in assay [3] is Gonadotropin-releasing hormone receptor (Homo sapiens) (UniProt P30968). Description: Human gonadotropin-releasing hormone receptor (GnRHR) small molecule agonists, calcium flux assay in GnRHR-HEK293 cells (AID 1920063). Further: nearly all actives have a fitted effect of over 35% in size. Summed up: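 Calcium flux, agonist mode, human GnRHR stably integrated in HEK293; dye 1 h at 37 C before compound; Ex/Em=480/540 kinetic read, 3 min; 15 concentrations, triplicate.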
Sequence of Gonadotropin-releasing hormone receptor (Homo sapiens) (P30968 whole entry, looked up): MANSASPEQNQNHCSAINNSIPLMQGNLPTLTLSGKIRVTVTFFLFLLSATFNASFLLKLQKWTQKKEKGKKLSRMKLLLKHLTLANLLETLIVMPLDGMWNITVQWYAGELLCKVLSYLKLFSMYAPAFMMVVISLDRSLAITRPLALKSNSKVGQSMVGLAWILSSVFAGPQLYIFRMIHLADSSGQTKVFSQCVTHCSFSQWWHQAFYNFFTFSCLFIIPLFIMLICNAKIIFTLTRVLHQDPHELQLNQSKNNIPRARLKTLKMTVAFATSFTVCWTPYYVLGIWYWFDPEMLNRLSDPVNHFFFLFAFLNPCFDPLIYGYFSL
(Calcium flux is commonly read through the fluorescence of an indicator in the cells.)

Assay [4] addresses KiSS-1 receptor (Homo sapiens) (UniProt Q969F8). Description: Human kisspeptin (KISS1R) small molecule agonists, calcium flux assay in KISS1R-HEK293 cells (AID 1920064; active means well fitted curve in the direction sought with a large enough effect in the repeat runs; an effect the other way counts as inactive or inconclusive). Summed up: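 Triplicate 15-concentration series were applied to dye-loaded human KISS1R HEK293 cells, and agonist-evoked calcium fluorescence was captured for 3 min.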
A short description of assay [5]: G protein-coupled receptor (GPCR) small molecule agonists, calcium flux assay: HEK293 wild type cell line counter screen (AID 1920065). Summed up:
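Non-specific calcium responders were flagged by adding DMSO-dissolved compounds to dye-loaded cells and reading 480/540 nm fluorescence each second for 3 min; ATP served as positive control.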

Assay [6] in a line: p53 small molecule agonists, cell-based qHTS assay with human liver microsomes: qHTS cell viability counter screen (AID 1963579). Further: nearly all actives have a fitted effect of over 45% in size. Summed up: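 Metabolically activated exposure: compounds, human liver microsomes and NADPH (0.5 mg/mL final apiece) were added to p53RE-bla cells seeded 5 h earlier, left 16 h at 37 C, and then assessed for viability by CellTiter-Glo luminescence.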
On the technique in general: qHTS replaces the single test concentration by a dilution series.

The nature of assay [7]: p53 small molecule agonists, cell-based qHTS assay with rat liver microsomes: qHTS cell viability counter screen (AID 1963580). Further: nearly all actives have a fitted effect of over 45% in size. Summed up: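 Cytotoxicity counter screen: intracellular ATP read by CellTiter-Glo luminescence in the p53 reporter wells. HCT-116 p53RE-bla cells were treated for 16 h at 37 C alongside rat liver microsomes and NADPH, each 0.5 mg/mL final.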
Assay [8] in a line: p53 small molecule agonists, cell-based qHTS assay: qHTS cell viability counter screen (AID 1963581). Further: nearly all actives have a fitted effect of over 45% in size. Summed up:
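Multiplexed with the reporter read, a CellTiter-Glo step (30 min, room temperature) gauges ATP-based viability of HCT-116 p53RE-bla cells after 16 h compound incubation at 37 C.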

Assay [9] is described as follows: p53 small molecule agonists, cell-based qHTS assay (AID 1963582; active means well fitted activation curve with a large enough effect in the signal ratio in the repeat runs, not every such curve was filed as active; the % refers to the signal ratio; further: potency means the concentration at half of the fitted maximal effect). Summed up: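 Beta-lactamase reporter cells (p53RE-bla) treated with compounds for 16 h at 37 C; FRET substrate, 2 h, room temperature; fluorescence intensity.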
The target in assay [10] is 5-hydroxytryptamine receptor 2A (Homo sapiens) (UniProt P28223). Description: 5-hydroxytryptamine receptor 2A (HTR2A) small molecule agonists, cell-based qHTS assay (AID 1963587). Further: nearly all actives have a fitted effect of over 30% in size. Summed up: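 Kinetic calcium-flux fluorescence (2 min, 1 sec intervals) after compound addition in agonist mode. HTR2A-CHO cells were cultured 18 h, then dye-loaded 1 h at 37 C.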
Sequence of 5-hydroxytryptamine receptor 2A (Homo sapiens) (P28223 whole entry, looked up): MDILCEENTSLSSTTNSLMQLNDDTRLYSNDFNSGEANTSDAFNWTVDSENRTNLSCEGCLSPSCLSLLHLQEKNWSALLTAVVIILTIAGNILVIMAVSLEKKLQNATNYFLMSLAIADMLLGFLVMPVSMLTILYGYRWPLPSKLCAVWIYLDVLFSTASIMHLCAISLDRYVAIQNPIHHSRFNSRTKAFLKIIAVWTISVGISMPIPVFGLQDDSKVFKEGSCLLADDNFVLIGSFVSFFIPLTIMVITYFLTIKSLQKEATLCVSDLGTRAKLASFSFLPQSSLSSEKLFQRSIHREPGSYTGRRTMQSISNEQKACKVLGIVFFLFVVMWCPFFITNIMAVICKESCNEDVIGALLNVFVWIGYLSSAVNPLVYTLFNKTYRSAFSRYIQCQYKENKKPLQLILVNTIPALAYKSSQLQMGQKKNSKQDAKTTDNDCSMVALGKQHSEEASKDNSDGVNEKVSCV
Assay [11] deals with Muscarinic acetylcholine receptor M1 (Homo sapiens) (UniProt P11229). Description: Cholinergic receptor muscarinic 1 (CHRM1) small molecule antagonists, cell-based qHTS assay (AID 1963588). Further: nearly all actives have a fitted effect of over 40% in size. Summed up:
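Compounds were tested at 15 concentrations in three independent runs. Dye-loaded CHRM1-CHO cells were exposed 5 min at room temperature before stimulation by acetylcholine added at 50nM. Intracellular calcium was read kinetically on FDSS for 3 min.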

For assay [12] the target is unchanged. Description: Cholinergic receptor muscarinic 1 (CHRM1) small molecule agonists, cell-based qHTS assay (AID 1963589). Further: nearly all actives have a fitted effect of over 35% in size. Summed up: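 qHTS, 15-point titration, 3 independent runs: compounds pin-transferred onto dye-loaded CHRM1-CHO cells (human M1), calcium fluorescence followed every second to detect agonism.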
The nature of assay [13]: cAMP Responsive Elements (CRE) small molecule agonists, cell-based qHTS assay (AID 1963590). Summed up:
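Quantitative HTS for CRE agonists: HEK 293T CRE-bla cells, overnight plating, 3 h compound incubation at 37 C/5% CO2, then 2 h room-temperature LiveBLAzer B/G FRET substrate loading.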

Assay [14] is described as follows: cAMP Responsive Elements (CRE) small molecule antagonists, cell-based qHTS assay (AID 1963591; active means well fitted inhibition curve with a large enough effect in the signal ratio in the repeat runs, not every such curve was filed as active; the % refers to the signal ratio). Summed up:
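Fluorescence intensity from cleaved LiveBLAzer B/G substrate (2 h, room temperature) quantified CRE-bla activity in HEK 293T cells exposed 3 h to compound with 0.25 uM final NKH477.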

In assay [15] the target is D(2) dopamine receptor (Homo sapiens) (UniProt P14416). Description: Dopamine D2 receptor (DRD2) small molecule agonists, cell-based qHTS assay (AID 1963594). Further: nearly all actives have a fitted effect of over 35% in size. Summed up:
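cAMP accumulation in DRD2-HEK293 cells measured by HTRF after 1 h detection; compounds added 10 min before NKH477 (200nM […]) forskolin-analogue stimulation, 30 min at room temperature, with Ro20-1724 present at 0.1 mM final.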

For assay [16] the target is unchanged. Description: Dopamine D2 receptor (DRD2) small molecule antagonists, cell-based qHTS assay (AID 1963595; active means well fitted inhibition curve with a large enough effect in the signal ratio in the repeat runs, with a control signal flat; the % refers to the signal ratio; further: potency means the concentration at half of the fitted maximal effect). Summed up: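 Readout: HTRF cAMP, cAMP-d2 competing with cellular cAMP for anti-cAMP cryptate, read after 1 h. Cells: DRD2-HEK293. Conditions: 0.1 mM Ro20-1724, 12 nM quinpirole, 200 nM NKH477, 30 min RT.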
In assay [17] the target is 5-hydroxytryptamine receptor 2A (Homo sapiens) (UniProt P28223). Description: 5-hydroxytryptamine receptor 2A (HTR2A) small molecule antagonists, cell-based qHTS assay (AID 1963586). Further: nearly all actives have a fitted effect of over 45% in size. Summed up: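 CHO cells stably expressing human HTR2A were plated for 18 h at 37 C, then loaded with calcium dye for 1 h. Compounds were preincubated 5 min at room temperature before DOI (4 nM solution) was added. Kinetic fluorescence was read for 3 min.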

The target in assay [18] is Beta-2 adrenergic receptor (Homo sapiens) (UniProt P07550). Description: Adrenergic beta2 receptor (ADRB2) small molecule antagonists, cell-based qHTS assay (AID 1963592). Further: series mostly up to about 92 µM; nearly all actives have a fitted effect of over 50% in size. Summed up:
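Assay format: CHO-ADRB2 cells, 18-20hr seeding at 37C/5% CO2, then compound plus 1nM isoproterenol agonist mix for 0.5hr RT. Homogeneous time-resolved fluorescence cAMP detection after 1hr, expressed as 665/615 nm ratio.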

For assay [19] the target is unchanged. Description: Adrenergic beta2 receptor (ADRB2) small molecule agonists, cell-based qHTS assay (AID 1963593).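 Further: CHO cells stably overexpressing human ADRB2.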 Summed up: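 CHO cells stably over-expressing ADRB2 were plated overnight at 37C, then dosed with compounds plus a stimulation mix containing 100uM IBMX and 25uM Ro-20-1724 for 0.5hr at room temperature. cAMP was measured by HTRF competition, 1hr.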

Results filed as inconclusive are left out. Active and inactive are the calls of the source. Unless noted, the call rests on the fitted dose curve. Bridge positions count the residues as written; N and C are the ends. Square brackets hold non-standard residues; d marks the D form. Peptide text beside a SMILES is read from it. hArg = N=C(N)NCCCC[C@H](N)C(=O)O; Mpa = O=C(O)CCS

Sequence of D(2) dopamine receptor (Homo sapiens) (P14416 whole entry, looked up): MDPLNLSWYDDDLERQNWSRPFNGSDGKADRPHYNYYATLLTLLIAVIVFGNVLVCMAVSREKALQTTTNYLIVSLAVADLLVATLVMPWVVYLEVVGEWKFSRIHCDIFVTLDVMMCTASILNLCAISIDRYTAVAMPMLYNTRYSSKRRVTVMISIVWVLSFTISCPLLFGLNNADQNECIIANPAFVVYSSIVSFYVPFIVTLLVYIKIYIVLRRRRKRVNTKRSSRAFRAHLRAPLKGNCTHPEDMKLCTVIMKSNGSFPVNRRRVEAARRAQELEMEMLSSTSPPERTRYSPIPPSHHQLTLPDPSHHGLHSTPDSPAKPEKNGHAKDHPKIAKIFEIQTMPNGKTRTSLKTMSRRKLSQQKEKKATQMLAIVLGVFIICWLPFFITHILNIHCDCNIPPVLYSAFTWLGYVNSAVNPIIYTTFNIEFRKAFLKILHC
Sequence of KiSS-1 receptor (Homo sapiens) (Q969F8 whole entry, looked up): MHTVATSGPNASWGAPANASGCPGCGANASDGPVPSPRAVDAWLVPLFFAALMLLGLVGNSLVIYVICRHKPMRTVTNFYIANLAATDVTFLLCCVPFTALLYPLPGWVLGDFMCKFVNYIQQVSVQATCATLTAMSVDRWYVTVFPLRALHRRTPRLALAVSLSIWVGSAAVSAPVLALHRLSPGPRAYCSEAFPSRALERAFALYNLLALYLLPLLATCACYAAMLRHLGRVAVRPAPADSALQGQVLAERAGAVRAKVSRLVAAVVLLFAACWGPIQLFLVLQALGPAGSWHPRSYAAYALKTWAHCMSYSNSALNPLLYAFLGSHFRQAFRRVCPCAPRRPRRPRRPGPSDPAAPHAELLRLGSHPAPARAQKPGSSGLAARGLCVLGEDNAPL
Sequence of Muscarinic acetylcholine receptor M1 (Homo sapiens) (P11229 whole entry, looked up): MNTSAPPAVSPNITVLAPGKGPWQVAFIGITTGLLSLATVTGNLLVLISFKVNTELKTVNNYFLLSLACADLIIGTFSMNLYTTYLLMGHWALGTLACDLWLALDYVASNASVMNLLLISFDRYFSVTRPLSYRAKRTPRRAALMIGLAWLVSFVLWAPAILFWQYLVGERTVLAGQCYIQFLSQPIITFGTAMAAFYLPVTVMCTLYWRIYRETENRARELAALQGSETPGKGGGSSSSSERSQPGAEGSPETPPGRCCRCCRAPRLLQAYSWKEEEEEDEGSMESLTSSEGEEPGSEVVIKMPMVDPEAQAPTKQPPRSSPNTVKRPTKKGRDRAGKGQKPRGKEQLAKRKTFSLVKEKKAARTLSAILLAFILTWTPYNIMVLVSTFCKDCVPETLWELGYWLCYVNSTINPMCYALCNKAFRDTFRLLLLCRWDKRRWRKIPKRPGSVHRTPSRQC
Sequence of Beta-2 adrenergic receptor (Homo sapiens) (P07550 whole entry, looked up): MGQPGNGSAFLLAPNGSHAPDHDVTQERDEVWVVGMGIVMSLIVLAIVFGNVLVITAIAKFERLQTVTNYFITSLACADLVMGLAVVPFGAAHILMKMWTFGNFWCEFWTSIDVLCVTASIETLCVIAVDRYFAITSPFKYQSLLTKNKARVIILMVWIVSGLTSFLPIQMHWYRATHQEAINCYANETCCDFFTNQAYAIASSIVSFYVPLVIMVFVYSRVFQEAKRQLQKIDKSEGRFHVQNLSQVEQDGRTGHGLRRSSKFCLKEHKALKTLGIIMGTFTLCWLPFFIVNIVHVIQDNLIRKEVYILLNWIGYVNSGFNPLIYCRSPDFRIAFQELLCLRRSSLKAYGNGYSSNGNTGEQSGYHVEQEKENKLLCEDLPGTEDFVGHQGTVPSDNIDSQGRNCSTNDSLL

Take `CCc1c(C)[nH]c2c1C(=O)C(CN1CCOCC1)CC2` (configuration not stated): the Potency entry in assay [1], in assay [2], in assay [3], in [4], in [5] and in assay [6] was “inactive” in each case. Further, the Potency result in assay [7], in [8], in [9], in [10], in assay [11] and in [12] was “inactive” each time. In addition, the Potency entry in assay [13], in [14] and in [15] was “inactive” each time. Besides, the Potency in assay [16] was 750 nM (active).

Regarding `Cc1ccc(O)c(C(=O)c2ccccc2)c1`, the Potency entry in [1], in [2], in assay [3], in assay [4], in [5] and in assay [8] was “inactive” throughout. Moreover, the Potency result in assay [9], in assay [17], in assay [10], in assay [11], in [12] and in assay [18] was “inactive” in each case. Moreover, the Potency entry in [19], in assay [15] and in [16] was “inactive” each time.

For the compound `O=C(Cl)c1cc(Cl)cc(Cl)c1`, the Potency entry in assay [1], in assay [2], in [3], in assay [4], in [5] and in assay [6] was “inactive” throughout. Also, the Potency entry in [8], in assay [9], in assay [17], in [10], in assay [12] and in assay [13] was “inactive” in each case. The Potency entry in assay [18], in assay [19], in assay [15] and in assay [16] was “inactive” throughout.

Regarding `Nc1ccc(F)cc1F`, the Potency result in [1], in assay [2], in assay [3], in assay [4], in assay [5] and in assay [8] was “inactive” each time. Moreover, the Potency entry in assay [9], in [17], in assay [10], in assay [11], in [12] and in assay [13] was “inactive” each time. In addition, the Potency entry in assay [14], in assay [18], in [19], in [15] and in assay [16] was “inactive” throughout.

In the case of `CCCCCCNC(=O)n1cc(F)c(=O)[nH]c1=O`, the Potency entry in assay [1], in assay [2], in assay [3], in assay [4], in assay [5] and in assay [6] was “inactive” each time. Further, the Potency entry in [7], in assay [13], in [14], in [18], in [15] and in [16] was “inactive” in each case. The Potency in [9] is 5000 nM (active).

In the case of `NC(=O)[C@@H]1CSSCCC(=O)N[C@@H](CCCCN=C(N)N)C(=O)NCC(=O)N[C@@H](CC(=O)O)C(=O)N[C@@H](Cc2c[nH]c3ccccc23)C(=O)N2CCC[C@H]2C(=O)N1` ([Mpa][hArg]GDWPC-NH2; disulfide 1-7), the Potency result in [1], in [2], in [3], in assay [4], in [5] and in assay [6] was “inactive” throughout. In addition, the Potency entry in assay [7], in [8], in assay [9], in assay [13], in assay [14] and in [18] was “inactive” in each case. Moreover, the Potency entry in [19], in assay [15] and in [16] was “inactive” in each case.

Consider `CCOc1ccc(O)cc1`, for which the Potency entry in assay [1], in assay [2], in assay [3], in [4], in assay [5] and in [6] was “inactive” in each case. In addition, the Potency result in assay [7], in [9], in assay [17], in assay [10], in assay [11] and in [13] was “inactive” throughout. Also, the Potency entry in assay [14], in [15] and in assay [16] was “inactive” each time.
